The source of these data is PubChem BioAssay AID1076 (NMMLSC, 2008).

Activity calls are given as the source filed them.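 Rule for the calls: active = cell event count below 40, meaning activity score above 60 where score is 100 minus count; inactive = the rest.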

The first test can be described thus: cytotoxicity in LNCaP prostate cells – cell-based, cell event count, single point, cytotoxicity control for prostate differentiation activator project, confirmation (AID 1076).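 Note: counts scatter-gated live cells after medium removal discards detached dead cells.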 To be noted: LNCaP cell loss, flow cytometry event count, 4 d; at 100 µM; stronger effect = lower value. (In general: A flow cytometer gives signals particle by particle.)
With `Cn1c(=O)cc(OCC(=O)NCCCN2CCN(c3ccccc3F)CC2)c2ccccc21`, the cell event count is 227 (inactive).

For `COc1ccc(-c2cc(C(=O)NCc3ccc(Cl)cc3)no2)cc1OC`, the cell event count was 172 (inactive).

In the case of `Cc1ccc(OCC(O)Cn2c(=N)n(CCN3CCCCC3)c3ccccc32)cc1` (stereo not drawn), the cell event count was 13 (inactive).

Regarding `Cc1oc(-c2ccccc2F)nc1CN1CCC(C(=O)NCc2ccco2)CC1`, the cell event count was 330 (inactive).

`CCOC(=O)c1[nH]c(C)c(C(=O)NC2CCCCCC2)c1C`: the cell event count was 63 (inactive).

On to `O=C(NCCCN1CCN(c2ccccc2F)CC1)C1CCN(S(=O)(=O)N2CCOCC2)CC1`, for which the cell event count is 156 (inactive).

For `COc1ccc(-c2noc(CCC(=O)NCCCN3CCC(C)CC3)n2)cc1`, the cell event count is 63 (inactive).

As for `CCOC(=O)N1CCC(NC(=O)C2CCCN(Cc3nc(-c4cccc(Cl)c4)oc3C)C2)CC1` (stereo not drawn), the cell event count is 33 (inactive).

Regarding `CN1CCN(CC(=O)Nc2ccc(Cl)cc2Cl)CC1`, the cell event count was 117 (inactive).

Take `COc1ccc(N2CCN(CCCNC(=O)CN3CCN(Cc4ccccc4C)C3=O)CC2)cc1`: the cell event count is 19 (inactive).

For `CCOC(=O)c1c(C)n(C)c2ccc(OCC(O)CNC(CC)CO)cc12` (stereo not drawn), the cell event count was 99 (inactive).

Consider `CCc1ccc(-c2nc(CN3CCCC(C(=O)NCCc4ccc(OC)c(OC)c4)C3)c(C)o2)cc1` (stereo not drawn), for which the cell event count was 8 (inactive).

As for `CCN1CCN(C(=O)C2CCN(Cc3nc(-c4cccc(Cl)c4)oc3C)CC2)CC1`, the cell event count was 12 (inactive).

Take `O=S(=O)(Nc1cccc2ncccc12)c1cccs1`: the cell event count was 42 (inactive).

Regarding `COC(=O)c1ccccc1NC(=O)CN1CCC(n2nnc3cc(F)ccc32)CC1`, the cell event count is 174 (inactive).

For the compound `Cc1cc(N2CCC(N(C)C3CCCC3)CC2)nc2cc(O)ccc12`, the cell event count is 26 (inactive).

In the case of `CCN1CCN(CCNC(=O)C2CCCN(Cc3nc(-c4cccc(Cl)c4)oc3C)C2)CC1` (stereo not drawn), the cell event count was 14 (inactive).

Consider `CC(C)(C)C1CCc2onc(C(=O)Nc3cnn(Cc4ccc(F)cc4)c3)c2C1` (stereo not drawn), for which the cell event count is 66 (inactive).

Consider `COc1ccc(-c2cc(C(F)(F)F)nc(N3CCN(Cc4ccccc4)CC3)n2)cc1OC`, for which the cell event count was 152 (inactive).

Take `COc1cccc(Oc2cnc(N)nc2-c2ccc(OC)cc2O)c1`: the cell event count is 9 (inactive).

On to `Cc1oc(-c2ccc(Cl)cc2)nc1CN1CCCC(C(=O)NCc2ccccn2)C1` (stereo not drawn), for which the cell event count was 34 (inactive).

The test is the same for the next values; noted with them: LNCaP cell loss, flow cytometry event count, 4 d; event count; at 10 µM; stronger effect = lower value.
`COc1ccc(-c2noc(-c3cc(Cl)ccc3Cl)n2)cc1OC` displayed a cell event count of 110.

As to `Cc1cc2c(=O)n(CC(=O)N3CCN(c4ccccc4)CC3)cnc2s1`, the cell event count is 170.

As to `CCN1CCN(C(c2cccs2)C(C)NS(=O)(=O)c2ccc(Br)cc2)CC1` (stereo not drawn), the cell event count is 62.

`Cc1ccc2c(c1)c1c(n2CC(O)Cn2c(C)nc3ccccc32)/C(=N\O)CCC1` (stereo not drawn): the cell event count amounted to 454.

For `COc1ccc2c(c1)CCc1c(C(=O)Nc3cc(C)n(Cc4ccc(Cl)cc4)n3)noc1-2`, the cell event count is 406.

Consider `O=C(NCCCN1CCN(c2cccc(Cl)c2)CC1)C1CCC(=O)N1Cc1ccccc1Cl` (stereo not drawn), for which the cell event count is 239.

`O=C(Cn1ccc2ccccc2c1=O)NCCC(=O)N1CCN(c2cccc(C(F)(F)F)c2)CC1`: the cell event count came to 258.

Turning to `CCn1c(=O)cc(SCC(=O)NCCCN2CCN(c3ccc(F)cc3)CC2)c2ccccc21`, the cell event count stood at 241.

With `N#CC(C(=O)c1ccco1)c1ccccn1` (stereo not drawn), the cell event count worked out at 40.5.

`Cc1ccccc1-c1nc(CN2CCC(C(=O)NCC3CCCO3)CC2)c(C)o1` (stereo not drawn) showed a cell event count of 139.

`C=CCn1c(=N)n(CC(O)COc2ccccc2OC)c2ccccc21` (stereo not drawn) gave a cell event count of 94.

In turn, `CCOC(=O)N1CCC(NC(=O)c2cc3c(-c4cccc(OC)c4)nn(C)c3s2)CC1` gave a cell event count of 300.

`O=C(NCC(c1cccnc1)N1CCOCC1)c1cccc(Cl)c1` (stereo not drawn) registered a cell event count of 94.5.

The compound `CCOc1nc(-c2ccccc2O)nc2ccccc12` displayed a cell event count of 250.

`Cc1ccc(C)c2[nH]c(=O)c(CN(CCN3CCCC3)C(=O)Nc3cccc(Cl)c3)cc12` registered a cell event count of 97.

The compound `Cc1ccccc1-c1nc(CN2CCC(C(=O)NCc3ccco3)CC2)c(C)o1` registered a cell event count of 296.

Turning to `Cn1c(=O)cc(OCC(=O)NCCCN2CCN(c3ccccc3F)CC2)c2ccccc21`, the cell event count amounted to 401.

`COc1ccc(-c2cc(C(=O)NCc3ccc(Cl)cc3)no2)cc1OC` registered a cell event count of 255.

With `Cc1ccc(OCC(O)Cn2c(=N)n(CCN3CCCCC3)c3ccccc32)cc1` (stereo not drawn), the cell event count came to 96.

For `Cc1oc(-c2ccccc2F)nc1CN1CCC(C(=O)NCc2ccco2)CC1`, the cell event count amounted to 278.

`CCOC(=O)c1[nH]c(C)c(C(=O)NC2CCCCCC2)c1C`: the cell event count turned out to be 112.

The compound `O=C(NCCCN1CCN(c2ccccc2F)CC1)C1CCN(S(=O)(=O)N2CCOCC2)CC1` yielded a cell event count of 108.

Compound `COc1ccc(-c2noc(CCC(=O)NCCCN3CCC(C)CC3)n2)cc1` gave a cell event count of 136.

In turn, `CCOC(=O)N1CCC(NC(=O)C2CCCN(Cc3nc(-c4cccc(Cl)c4)oc3C)C2)CC1` (stereo not drawn) came in with a cell event count of 114.

`CN1CCN(CC(=O)Nc2ccc(Cl)cc2Cl)CC1`: the cell event count amounted to 198.

Compound `COc1ccc(N2CCN(CCCNC(=O)CN3CCN(Cc4ccccc4C)C3=O)CC2)cc1` returned a cell event count of 87.5.

In turn, `CCOC(=O)c1c(C)n(C)c2ccc(OCC(O)CNC(CC)CO)cc12` (stereo not drawn) had a cell event count of 88.5.

`CCc1ccc(-c2nc(CN3CCCC(C(=O)NCCc4ccc(OC)c(OC)c4)C3)c(C)o2)cc1` (stereo not drawn) had a cell event count of 144.

Consider `CCN1CCN(C(=O)C2CCN(Cc3nc(-c4cccc(Cl)c4)oc3C)CC2)CC1`, for which the cell event count stood at 192.

`O=S(=O)(Nc1cccc2ncccc12)c1cccs1` showed a cell event count of 78.5.

Regarding `COC(=O)c1ccccc1NC(=O)CN1CCC(n2nnc3cc(F)ccc32)CC1`, the cell event count was determined as 112.

Consider `Cc1cc(N2CCC(N(C)C3CCCC3)CC2)nc2cc(O)ccc12`, for which the cell event count turned out to be 196.

`CCN1CCN(CCNC(=O)C2CCCN(Cc3nc(-c4cccc(Cl)c4)oc3C)C2)CC1` (stereo not drawn) came in with a cell event count of 141.

Take `CC(C)(C)C1CCc2onc(C(=O)Nc3cnn(Cc4ccc(F)cc4)c3)c2C1` (stereo not drawn): the cell event count turned out to be 242.

`COc1ccc(-c2cc(C(F)(F)F)nc(N3CCN(Cc4ccccc4)CC3)n2)cc1OC` registered a cell event count of 376.

`COc1cccc(Oc2cnc(N)nc2-c2ccc(OC)cc2O)c1` displayed a cell event count of 180.

As to `Cc1oc(-c2ccc(Cl)cc2)nc1CN1CCCC(C(=O)NCc2ccccn2)C1` (stereo not drawn), the cell event count is 168.
